Compounds with a hit are over-represented: about 12% of the library has one in this group of screens.
L3MBTL1 block: blocks human L3MBTL1; Q9Y468; AlphaScreen L3MBTL1–H3K9me1 peptide binding; Potency, µM (titrated, usually from 57.1 µM), for the others: at the highest dose activity, negative = inhibition, actives largely listed as inhibitors; hit rate 0.66% among 230,000; AID 485360; further: on the % scale 0 is the no-effect control and ±100 the full control effect; nearly all actives have a fitted effect of over 60% in size
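L3MBTL1 50 nM + b-AHA-H3(1-15)K9me1 75 nM, 30 min RT; compound added, 30 min RT; streptavidin donor/Ni-chelate acceptor beads 10 ug/mL each final, 30 min RT dark; AlphaScreen read.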
G9a block: inhibitors of human histone lysine methyltransferase G9a | Q96KQ7 | G9a H3K9 monomethylation, AlphaScreen, 2 h | Potency, µM (highest dose often 102 µM), without a hit: at the highest dose activity, negative = inhibition, hits mostly inhibitors | hit rate 8.8% among 350,000 | AID 504332; further: on the % scale 0 is the no-effect control and ±100 the full control effect; nearly all actives have a fitted effect of over 75% in size
Target sequence (Q96KQ7 913-1193 limits assumed): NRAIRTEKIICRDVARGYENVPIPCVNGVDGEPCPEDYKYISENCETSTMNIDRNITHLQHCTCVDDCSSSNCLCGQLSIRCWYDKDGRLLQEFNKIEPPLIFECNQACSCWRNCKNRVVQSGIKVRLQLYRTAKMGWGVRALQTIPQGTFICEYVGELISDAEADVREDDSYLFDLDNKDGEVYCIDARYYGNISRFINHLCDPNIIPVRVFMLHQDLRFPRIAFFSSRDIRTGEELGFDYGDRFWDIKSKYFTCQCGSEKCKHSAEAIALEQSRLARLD
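G9a (20 nM) preincubated 15 min RT with compounds, then 500 nM biotinylated H3K9 peptide and 20 uM SAM added; 2 h RT reaction. Monomethyl-H3K9 product detected by AlphaScreen with anti-H3K9me1 antibody, streptavidin donor and anti-rabbit IgG acceptor beads.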
BAZ2B inh: blocks human BAZ2B | Q9UIF8 | AlphaScreen BAZ2B-H3K14Ac peptide displacement | Potency, µM (doses to about 114 µM), for the others: at the highest dose activity change, negative = inhibition, actives largely listed as inhibitors | hit rate 4.4% among 360,000 | AID 504333; further: on the % scale 0 is the no-effect control and ±100 the full control effect; nearly all actives have a fitted effect of over 60% in size
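Protein-peptide AlphaScreen: BAZ2B 50 nM, b-H3K14Ac 50 nM, 1x PBS pH 7.4 + 0.01% Tween-20. Preincubation 30 min RT; cpd 30 min RT (top 110 uM); beads 20 min RT, light-protected.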
Sfp inh: inhibitors of Bacillus subtilis Sfp phosphopantetheinyl transferase | Biochemical Sfp PPTase activity, qHTS | Potency, µM, inactives show largest response in the series, negative = inhibition, hits mostly inhibitors | hit rate 3.5% among 310,000;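 further: the enzyme is Sfp with the accession as filed and its product quenches rhodamine fluorescence; 0% = enzyme reaction without inhibitor and -100% = no enzyme wells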
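Compounds were incubated with enzyme (final 15 nM) for 15 min at room temperature before substrate addition started the reaction. Fluorescence at 525 nm excitation, 598 nm emission was recorded immediately and after 30 minutes.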
HP1b binding inh: HP1-beta chromodomain-methylated histone interaction inhibition. hit rate 0.56% among 390,000. P83916. Potency, µM (highest dose often 114 µM), without a hit: top-dose activity change, negative = inhibition, most hits filed as inhibitors. AlphaScreen HP1-beta / biotin-H3K9me3 peptide binding; further: nearly all actives have a fitted effect of over 70% in size
Target sequence (P83916 whole entry, looked up): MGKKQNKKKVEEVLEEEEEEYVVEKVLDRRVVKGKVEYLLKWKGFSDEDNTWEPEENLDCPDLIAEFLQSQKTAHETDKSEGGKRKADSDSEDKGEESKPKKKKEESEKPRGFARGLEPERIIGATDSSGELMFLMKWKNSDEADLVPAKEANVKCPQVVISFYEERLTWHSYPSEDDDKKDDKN
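AlphaScreen: HP1-beta (50 nM) preformed 30 min with biotin-H3(1-18)K9me3 peptide (50 nM) in PBS pH 7.4, 0.01% Tween-20. Compound added for 30 min at RT, then streptavidin donor/nickel chelate acceptor beads (10 ug/mL) for 30 min.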
JMJD2A Tudor inh: inhibitors of human JMJD2A Tudor domain; O75164; AlphaScreen JMJD2A-Tudor / H3K4me3 peptide binding; Potency, µM (doses to about 114 µM), for the others: at the top dose activity change, negative = inhibition, actives largely listed as inhibitors; hit rate 4.4% among 390,000; further: on the % scale 0 is the no-effect control and ±100 the full control effect; nearly all actives have a fitted effect of over 50% in size
The depositor's hits bear a star; [ ] = dose if it differs, or a comment. The call rests on the fitted dose curve; in most records, active means well fitted curve in the direction sought with a large enough effect; inconclusive means small, poorly fitted or top-dose-only effect, or another doubt; inactive means no such curve, though single readings can be large; an effect the other way counts as inactive or inconclusive. Potency means the concentration at half of the fitted maximal effect.

Cn1cc(C(c2ccccc2OCC(=O)O)c2cn(C)c3ccccc23)c2ccccc21 was read as L3MBTL1 block -3.5%, G9a block -14.1%, BAZ2B inh 50.1µM*, Sfp inh -2.6%, HP1b binding inh inconclusive and JMJD2A Tudor inh 14.1µM*.
CN(C)c1ccc(/C=N\Nc2ccccn2)cc1 was read as L3MBTL1 block inconclusive, G9a block 39.8µM*, BAZ2B inh 25.1µM*, Sfp inh -5.9%, HP1b binding inh inconclusive and JMJD2A Tudor inh inconclusive.
Screening Cc1ccc(CC(=O)Nc2cc(C)ccn2)cc1 returned L3MBTL1 block -2.0%, G9a block 8.9%, BAZ2B inh -37.1%, Sfp inh 7.0%, HP1b binding inh 25.6% and JMJD2A Tudor inh -3.7%.
`COC(=O)CSCc1nc2ccccc2[nH]c1=O` gave L3MBTL1 block 4.3%, G9a block 20µM*, BAZ2B inh -19.9%, Sfp inh -28.7%, HP1b binding inh 21.0% and JMJD2A Tudor inh -23.4%.
Screening CCOC(=O)c1c(-c2ccc(C)cc2)csc1NC(=O)c1cc(=O)c2cc(Cl)ccc2o1 returned G9a block 14.0%[59 µM], BAZ2B inh 20.3%, HP1b binding inh 50.6% and JMJD2A Tudor inh -4.5%.
Cc1ccc(OCCN(C)C)c([N+](=O)[O-])c1 was read as L3MBTL1 block -0.1%, G9a block inconclusive, BAZ2B inh inconclusive, Sfp inh -1.2%, HP1b binding inh inconclusive and JMJD2A Tudor inh 8.91µM*.
For COc1cc(C(=O)NCCCc2nc3ccccc3n2CC(C)C)cc(OC)c1OC the results were G9a block 8.7%[59 µM], BAZ2B inh 1.5%, HP1b binding inh 10.3% and JMJD2A Tudor inh -13.7%.
Screening Cc1ccc(-c2nc3nc(C)cc(N4CCN(c5cccc(C)c5C)CC4)n3n2)cc1 returned G9a block -2.9%[59 µM], BAZ2B inh 2.9%, HP1b binding inh 34.5% and JMJD2A Tudor inh -2.4%.
CCc1nnc(NC(=O)CSc2ccc(-c3ccc(C)cc3)nn2)s1 was read as L3MBTL1 block -4.0%, G9a block 50.1µM*, BAZ2B inh -28.4%, Sfp inh inconclusive, HP1b binding inh 19.6% and JMJD2A Tudor inh -33.8%.
CCOC(=O)c1scc(-c2ccc(C)cc2)c1S(=O)(=O)Nc1ccc(OC)c(Cl)c1 was read as G9a block inconclusive, BAZ2B inh -19.1%, HP1b binding inh -5.8% and JMJD2A Tudor inh -22.0%.
Screening Oc1ccc(-c2nc3ccccc3s2)c(O)c1 returned L3MBTL1 block 20.3%, G9a block 13.6%, BAZ2B inh 15.4%, Sfp inh -17.3%, HP1b binding inh 83.9% and JMJD2A Tudor inh 12.7%.
O=[N+]([O-])c1cc(Br)c(O)c(/C=N/Nc2nnnn2-c2cccc3ccccc23)c1 was read as G9a block 6.8%[12.7 µM], BAZ2B inh 79.4µM*, Sfp inh 2.6%, HP1b binding inh -12.6% and JMJD2A Tudor inh 56.2µM*.
For CC1=NN(c2ccccc2)C(=O)/C1=C\N1CC(C)OC(C)C1 (stereo not drawn) the results were L3MBTL1 block -4.1%, G9a block 79.4µM*, BAZ2B inh inconclusive, Sfp inh -1.8%, HP1b binding inh 13.7% and JMJD2A Tudor inh -30.0%.
Screening Cc1[nH]n(C(N)=S)c(=O)c1C(c1ccccc1)C(C#N)C#N (stereo not drawn) returned L3MBTL1 block 32.0%, G9a block inconclusive, BAZ2B inh 11.9%, Sfp inh -16.0%, HP1b binding inh 32.9% and JMJD2A Tudor inh 8.6%.
Screening COc1cc(CNc2ccc3[nH]c(=O)[nH]c3c2)ccc1OCc1ccc(Cl)cc1 returned L3MBTL1 block 2.3%, BAZ2B inh -12.4%, Sfp inh -12.8%, HP1b binding inh 11.7% and JMJD2A Tudor inh -20.6%.
For CC(C)C[C@H](NC(=O)[C@H](CO)NC(=O)CNC(=O)[C@H](CCCCN)NC(=O)[C@H](CCCN=C(N)N)NC(=O)[C@H](C)NC(=O)[C@H](Cc1ccccc1)NC(=O)[C@@H](N)CCCN=C(N)N)C(=O)N[C@@H](CCCN=C(N)N)C(=O)N[C@@H](CCC(N)=O)C(=O)N[C@@H](CCCCN)C(=O)N[C@@H](CC(N)=O)C(=O)N[C@H](C(=O)O)C(C)C the results were Sfp inh 11.0%.
C=CCNc1oc(-c2cccs2)nc1C#N was read as G9a block 15.6%[2.33 µM], BAZ2B inh -35.7%, Sfp inh 8.4%, HP1b binding inh 1.9% and JMJD2A Tudor inh -14.2%.
Screening Fc1ccc(OCCOCCN2CCCC2)cc1 returned HP1b binding inh inconclusive and JMJD2A Tudor inh 6.31µM*.

High-throughput results from PubChem BioAssay.
